Holding throughout (assay): NCI-60 one-dose screen, 48 h (100 = growth as untreated, 0 = no growth, -100 = all killed)
Holding throughout (conditions): 10 µM unless noted

For assay [1], the system named is HCT-15 colon.
Assay [2] deals with HT29 colon.
For assay [3], the system named is SNB-75 CNS.
In assay [4] the test system is SNB-19 CNS.
The test system of assay [5] is U251 CNS.
Assay [6] has as its system PC-3 prostate.
Assay [7] has as its system SK-MEL-5 melanoma.
In assay [8] the test system is UACC-62 melanoma.
The subject of assay [9] is LOX IMVI melanoma.
The subject of assay [10] is SK-MEL-28 melanoma.
Assay [11] concerns SK-MEL-2 melanoma.
The subject of assay [12] is EKVX NSCLC.
The subject of assay [13] is SN12C renal.
Assay [14] deals with UO-31 renal.
In assay [15] the test system is ACHN renal.
Assay [16] concerns A498 renal.
Assay [17] has as its system CCRF-CEM leukemia.
The subject of assay [18] is MOLT-4 leukemia.
Assay [19] deals with TK-10 renal.
The test system of assay [20] is CAKI-1 renal.

This is part of a sample that, as a whole, favours compounds with a hit. Of some 83,000 tested, about 20% had one in any assay.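 How to read the values: 0–100, growth inhibition (40 = 60% inhibited); 0, no net growth; -100 to 0, cell death (-40 = 40% of starting cells died; -100 = all dead).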 Unmarked numbers belong to inactive results. Activity calls are given as the source filed them. Rule for the calls: active = growth percent below 10; inactive = the rest.

With `COc1cnc2c(c1)C(=O)c1c-2n(CCCn2ccnc2)c(=O)c2cc(F)ccc12`, the growth is -28.4% (active) in [1]; -16.2% (active) in assay [2]; 4.31% (active) in assay [3]; 16.6% in [4]; -27.1% (active) in [5]; -4.35% (active) in assay [6]. Moreover, the growth in [7] is -96.2% (active); in assay [8] it was -55% (active); in assay [9] it was -68.9% (active); in assay [10] it was -62.5% (active); in assay [11] it was -19.1% (active); in [12], 11.4%. The growth in assay [13] is 12.4%; in [14] it was -77.5% (active); in assay [15], -72.6% (active); in assay [16], -84.4% (active); in assay [17] it was -0.897% (active); in assay [18] it was -23.9% (active).
With `CCc1nn2c(-c3ccc(Cl)cc3C)c(-c3cc(OC)c(OC)c(OC)c3)nc2s1`, the growth in [1] was 69.8%; in assay [2] it was 66.8%; in assay [3] it was 3.79% (active); in assay [4] it was 56.8%; in assay [5], 89.7%; in [6] it was 64.1%. The growth was 70.3% in [7]; 60% in assay [8]; 77.1% in assay [9]; 80.8% in assay [10]; 69.6% in [11]; 80.2% in [13]. The growth in assay [14] is 47.1%; in assay [19], 77.2%; in [15], 76.7%; in assay [20] it was 55.2%; in assay [16], 74.5%; in assay [17], 85.1%. Also, the growth in [18] was 71%.
As to `Cc1ccc(C2=NNC(c3sc(Cl)nc3Cl)C2)cc1` (stereo unspecified), the growth in assay [1] is 77.3%; in [2], 107%; in assay [3], 96%; in assay [4], 92%; in [5], 99.1%; in assay [6] it was 93.6%. Further, the growth in [7] is 88.9%; in assay [8] it was 89.9%; in assay [9], 9.94% (active); in assay [10], 102%; in assay [11] it was 89.3%; in assay [13], 40.8%. For the same compound, the growth in assay [14] is 78.3%; in assay [19], 133%; in assay [15], 112%; in assay [20] it was 96.6%; in assay [16], 97.2%; in assay [17], 18%. Besides, the growth in assay [18] is 8.29% (active).
For `COc1ccc2c(c1)[n+](=O)c(C(=O)/C=C/c1cc(OC)c(OC)c(OC)c1)c(C)n2[O-]`, the growth in [1] is 49.2%; in [2], 85.2%; in assay [3], 62.2%; in [4] it was 67.1%; in [5] it was 55.6%; in [6], 59.9%. For the same compound, the growth in [7] is 50.8%; in assay [8] it was 64.7%; in assay [9], 55.1%; in assay [10] it was 69.1%; in assay [11], 57.2%; in assay [12], 61%. Further, the growth is 71.5% in [13]; 120% in [19]; 65.9% in assay [15]; 105% in [20]; 77.1% in assay [16]; -63.6% (active) in assay [17]. Moreover, in assay [18], the growth was 13.2%.
As for `CCCCCN(CCCCC)CCCNc1c2c(nc3ccc(Cl)cc13)CCCC2`, the growth is 32.5% in assay [1]; 1.62% (active) in [2]; 47.9% in [3]; 60.8% in assay [4]; 35% in [5]; 41.7% in assay [6]. The growth in assay [7] is 23.4%; in assay [8], 51%; in assay [9] it was 14%; in assay [10], 71.2%; in assay [11], 13.4%; in assay [12], 50.7%. Moreover, the growth was 49.9% in [13]; 31.5% in assay [19]; 40.8% in assay [15]; 26.6% in [20]; 38.4% in assay [16]; 27% in assay [17]. In [18], the growth is 27.8%.
For the compound `COc1cc(/C=C/C(=O)c2c(C)n([O-])c3ccc(Cl)cc3[n+]2=O)cc(OC)c1OC`, the growth in assay [1] was 59%; in assay [2] it was 102%; in [3], 75.8%; in assay [4], 83.1%; in assay [5] it was 80.1%; in assay [6], 89.5%. In addition, the growth in assay [7] was 47%; in assay [8], 82.9%; in assay [9] it was 68.9%; in assay [10], 84%; in [11] it was 61.8%; in assay [12] it was 65.8%. For the same compound, the growth in assay [13] is 80.1%; in assay [19], 103%; in [15], 79.6%; in assay [20], 107%; in assay [16] it was 98.2%; in assay [17], -34.2% (active). The growth in assay [18] was -34.8% (active).
As to `CCOc1cc(/C=C/C(=O)CC(=O)/C=C/c2ccc(OC(=O)CNCCN(CC)CC)c(OCC)c2)ccc1OC(=O)CNCCN(CC)CC`, the growth in assay [1] is -59.1% (active); in assay [2], -88% (active); in assay [3], -15.1% (active); in [4], 11.4%; in assay [5] it was -60.1% (active); in [6] it was -18.5% (active). The growth in assay [7] is -90.1% (active); in assay [8], -70.9% (active); in assay [9] it was -82.3% (active); in [10], -57.1% (active); in assay [11] it was 4.43% (active); in [12], -38.1% (active). In addition, the growth is -9.33% (active) in assay [13]; 7.64% (active) in assay [19]; -88.4% (active) in assay [15]; -30.9% (active) in [20]; -26.8% (active) in [16]; 4.21% (active) in [17]. The growth in [18] is -23.4% (active).
Take `NC(=O)c1cc(Br)cc(Br)c1NS(=O)(=O)c1ccccc1`: the growth in assay [1] is 100%; in assay [2], 110%; in assay [3], 68.2%; in [4], 105%; in assay [5] it was 108%; in [6], 89.2%. Besides, the growth in assay [7] was 98.2%; in [8], 94.9%; in assay [9], 99.4%; in assay [10], 110%; in assay [11] it was 110%; in assay [13], 95.9%. Moreover, the growth in assay [14] was 75%; in assay [19], 130%; in assay [15], 100%; in assay [20], 89.8%; in [16], 96.1%; in [17], 91.8%. For the same compound, in assay [18], the growth is 123%.

These data come from PubChem BioAssay (NCI).
